About 83,000 compounds went through this panel and 20% of them were active in at least one assay; those are over-represented in the sample as a whole.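 Note: values are percent growth. 100 is the growth of untreated cells, values between 100 and 0 indicate rising inhibition; between -100 and 0 indicates cell death.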 A number with no mark means an inactive call. The source made the active and inactive calls. How the source made its calls: active means growth percent below 10; inactive means the rest.
Tests used:
Assay in all cases: NCI-60 one-dose screen, 48 h (100 = growth as untreated, 0 = no growth, -100 = all killed)
Details in all cases: 10 µM
SK-MEL-2 melanoma = tested on: SK-MEL-2 melanoma
EKVX NSCLC = tested on: EKVX NSCLC
SN12C renal = tested on: SN12C renal
UO-31 renal = tested on: UO-31 renal
TK-10 renal = tested on: TK-10 renal
ACHN renal = tested on: ACHN renal
CAKI-1 renal = tested on: CAKI-1 renal
A498 renal = tested on: A498 renal
CCRF-CEM leukemia = tested on: CCRF-CEM leukemia
MOLT-4 leukemia = tested on: MOLT-4 leukemia
SR leukemia = tested on: SR leukemia
RPMI-8226 leukemia = tested on: RPMI-8226 leukemia
OVCAR-8 ovarian = tested on: OVCAR-8 ovarian
OVCAR-5 ovarian = tested on: OVCAR-5 ovarian
OVCAR-4 ovarian = tested on: OVCAR-4 ovarian
SK-OV-3 ovarian = tested on: SK-OV-3 ovarian
IGROV1 ovarian = tested on: IGROV1 ovarian
OVCAR-3 ovarian = tested on: OVCAR-3 ovarian
HS 578T breast = tested on: HS 578T breast
NCI/ADR-RES ovarian = tested on: NCI/ADR-RES ovarian

SMILES | growth (SK-MEL-2 melanoma) | growth (EKVX NSCLC) | growth (SN12C renal) | growth (UO-31 renal) | growth (TK-10 renal) | growth (ACHN renal) | growth (CAKI-1 renal) | growth (A498 renal) | growth (CCRF-CEM leukemia) | growth (MOLT-4 leukemia) | growth (SR leukemia) | growth (RPMI-8226 leukemia) | growth (OVCAR-8 ovarian) | growth (OVCAR-5 ovarian) | growth (OVCAR-4 ovarian) | growth (SK-OV-3 ovarian) | growth (IGROV1 ovarian) | growth (OVCAR-3 ovarian) | growth (HS 578T breast) | growth (NCI/ADR-RES ovarian)
CC(C)c1ccc(C(=O)Nc2sc3c(c2C(N)=O)CCC(=O)C3=O)cc1 | 98.8% | 87.9% | 94.7% | 59.7% | 125% | 93.6% | 91.9% | 130% | 86.4% | 72.4% | 72.8% | 85% | 94.2% | 114% | 91.5% | 89.4% | 72.4% | 87% | 93.7% | 97.4%
COc1cc(-c2nc3cc(Cl)c(Cl)cc3[nH]2)ccc1OCc1nnc(-c2ccc(Br)cc2)o1 | 0.585% (active) | 14.3% | -39.2% (active) | -91.1% (active) | -43.4% (active) | -100% (active) | -76.6% (active) | -86.5% (active) | 7.7% (active) | -7.63% (active) | -34.4% (active) | -23.2% (active) | 15.7% | 39.6% | -92.2% (active) | -11.1% (active) | 42% | -47.6% (active) | -22.5% (active) | 22%
Nc1nc(Nc2ccc(Cl)cc2)nn1Cc1cccc(Br)c1 | 27.2% | 22.3% | 41.1% | 18.2% | 61.1% | 22.8% | 26.9% | -1.15% (active) | 34.3% | 20.1% | 30.6% | 29.1% | 54.9% | 49.7% | 46.8% | 47.2% | 13% | 47.7% | 18.2% | 25.7%
O=c1c2ccccc2nc(COc2ccccc2)n1/N=C/c1ccc(N2CCOCC2)cc1 | 70.4% | 69.7% | 68% | 69.3% | 81.6% | 60.6% | 51.9% | 78.2% | 97.7% | 117% | 95.1% | 88.8% | 33.1% | 93.3% | 40.4% | 64.5% | 56.9% | 85.2% | 41.2% | 58.1%
COc1ccc2[nH]c(=O)c(CSc3ccc(Nc4nccc(-c5ccc(Cl)cc5)n4)cc3)cc2c1 | 94.3% | 86.8% | 83.7% | 85.5% | 124% | 90.3% | 76.3% | 141% | 96.7% | 84.4% | 90.9% | 81.3% | 70.3% | 96.6% | 94.8% | 119% | 105% | 116% | 63.8% | –
O=C1CCC(N2Cc3c(NCc4ccc(-c5ccccc5)cc4)cccc3C2=O)C(=O)N1 (centres undefined) | 101% | 84.2% | 73.8% | 45.3% | 79.1% | 73.2% | 82.8% | 70.5% | 19.9% | 13.4% | 72.5% | 68.5% | 34.9% | 83.7% | 69.8% | 103% | 57.4% | 82.8% | 51.7% | 52.6%
O=C(CNc1nc(-c2ccccc2)cs1)Nc1ccccc1 | -68.8% (active) | -93.3% (active) | -47.3% (active) | 17.9% | -79.4% (active) | -27.4% (active) | 5.53% (active) | -4.95% (active) | 14.9% | -3.86% (active) | 4.25% (active) | 8.69% (active) | 10% | -67.4% (active) | 35% | 11.2% | -7.7% (active) | -12.1% (active) | 14.3% | -22.8% (active)
CCOC(=O)CNC(=O)CN(Cc1ccccc1)C(=O)[C@@]1(C)CCC[C@]2(C)[C@H]3C[C@H]4C(C(C)C)=C[C@]3(CC[C@H]21)[C@@H]1C(=O)OC(=O)[C@@H]14 | 82.3% | 67.6% | 69% | 65.5% | 90.3% | 57% | 88.3% | 110% | 15.6% | 27.8% | 4.44% (active) | 15.2% | 55.9% | 105% | 62.2% | 89.4% | 41.8% | 44.1% | 60.3% | 45.3%
Nc1nc2c(F)c(F)c(F)c(F)c2s1 | 106% | 46.1% | 113% | 91% | 101% | 114% | 85.7% | 114% | 106% | 105% | 86.5% | 108% | 99.7% | 104% | 104% | 99.5% | 101% | 104% | 100% | 104%
O=C1Nc2ccc(Cl)cc2/C1=C/c1ccc(OCc2ccccn2)cc1 | 111% | 65.7% | 44.5% | 59.6% | 90.1% | 57% | 61.6% | 45.1% | 83.2% | 46.8% | 54.9% | 73.9% | 45.9% | 88.2% | -1.81% (active) | 89.2% | 54.6% | 57.3% | 14.8% | 14.1%
COc1cc(C2CC(c3ccccc3)=Nc3c(N)nc(N)nc3N2)ccc1Oc1nc(Nc2ccc(F)cc2)nc(N(C)C)n1 (centres undefined) | 54.5% | 50.2% | 64.6% | 46.6% | 82.6% | 38.5% | 39.3% | 94.4% | 25.4% | 1.45% (active) | 2.83% (active) | 13.5% | 40.4% | 85.8% | 35.5% | 87.2% | 50.8% | 36.4% | 48.1% | 36.8%
O=C(Cc1ccc2c(c1)CN(C1CCC(=O)NC1=O)C2=O)NCc1cccc2ccccc12 (centres undefined) | -45.7% (active) | 1.9% (active) | -7.92% (active) | -33.8% (active) | 18% | -19% (active) | 7.68% (active) | -13.2% (active) | 9.65% (active) | -15.2% (active) | 13.6% | 18% | -3.71% (active) | -11% (active) | -2.52% (active) | -7.7% (active) | -13.5% (active) | -22.3% (active) | -11.3% (active) | -18.5% (active)
O=C(N/C(=C1/OCCN1Cc1ccccc1)[P+](c1ccccc1)(c1ccccc1)c1ccccc1)c1ccccc1 | -27.6% (active) | 14.6% | 7.37% (active) | 83.1% | 26.1% | 82.6% | 79.5% | 83% | 13.3% | 20.6% | 8.3% (active) | 0.374% (active) | 16.5% | 67.3% | 21.2% | 23% | 2.86% (active) | -7.02% (active) | -2.64% (active) | 97.8%
CC(=O)c1cc(C(=O)c2ccc3c(c2)NC(=O)CO3)n2ccc3ccccc3c12 | 107% | 75% | 86.1% | 59% | 78.2% | 50% | 55.4% | 97.3% | 82.9% | 66.8% | 63.2% | 62.7% | 50.3% | 85.7% | 47.9% | 108% | 96.2% | 118% | 63.1% | 69%
O/N=C(\CSc1nnc(-c2c[nH]c3ccccc23)n1-c1ccccc1)c1ccc(Br)cc1 | -66.3% (active) | -63.3% (active) | -77.2% (active) | 3.58% (active) | -82.8% (active) | -83.5% (active) | -94.3% (active) | 62.2% | -6.14% (active) | -19.2% (active) | 1.29% (active) | -13.1% (active) | -41.7% (active) | -82.5% (active) | -83.4% (active) | -50.2% (active) | -65.4% (active) | 0.699% (active) | -39.4% (active) | -73.9% (active)

— PubChem BioAssay (NCI)
